Structures are written as SMILES. A number with no mark means an inactive call. How the calls were made is not given here.

Drawing on PubChem BioAssay, this text covers inhibition for 22 molecules.

In the assay the target is Pantothenate synthetase (Mycobacterium tuberculosis (strain ATCC 25618 / H37Rv)) (UniProt P9WIL5). The assay can be described thus: Recombinant Mtb pantothenate synthetase (PanC) inhibitors, coupled enzyme, confirmatory (AID 375).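 Further: 0% = full reaction with vehicle and 100% = no enzyme background.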 Conditions: coupled enzyme assay; at 10 µM, stronger effect = higher value.
Sequence of Pantothenate synthetase (Mycobacterium tuberculosis (strain ATCC 25618 / H37Rv)) (P9WIL5 whole entry, looked up): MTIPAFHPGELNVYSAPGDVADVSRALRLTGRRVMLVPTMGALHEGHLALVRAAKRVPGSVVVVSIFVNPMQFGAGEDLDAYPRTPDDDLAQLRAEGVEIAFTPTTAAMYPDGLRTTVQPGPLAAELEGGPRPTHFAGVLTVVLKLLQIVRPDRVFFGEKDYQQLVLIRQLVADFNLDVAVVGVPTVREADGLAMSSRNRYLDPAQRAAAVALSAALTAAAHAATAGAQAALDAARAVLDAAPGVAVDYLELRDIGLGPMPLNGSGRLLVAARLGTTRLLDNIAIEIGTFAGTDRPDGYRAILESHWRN
By inhibition is commonly meant the relative decrease from the control value, in per cent. Regarding `CC(OC1=CC(=O)CCC1)C(=O)c1ccccc1` (configuration not stated), the inhibition was 2%.
`Cc1noc(C)c1C(=O)Nc1sc(C)c(C)c1C#N`: the inhibition is 2%.
Take `CC(C)NC(=O)CSCc1ccccc1Cl`: the inhibition was 13%.
Consider `CC(C)c1nnc(NC(=O)Cc2cccs2)s1`, for which the inhibition was 0%.
Then `CCOC(=O)c1sc(NC(=O)C2CC=CCC2C(=O)O)nc1C` (configuration not stated), with 3%.
Take `O=C(O)CCn1c(=O)c2ccccc2c2ccccc2c1=O`: the inhibition is 1%.
As for `O=C(CN1C(=O)c2cccc3cccc1c23)NCC1CCCO1` (configuration not stated), the inhibition was 5%.
The value for `O=C(Nc1ccccc1-c1nc2ccccc2o1)c1ccc2c(c1)OCCO2` was 5%; that for `CCN(CC)CCCNc1oc(-c2cccc(Cl)c2)nc1C#N` was 0%; that for `COc1ccc(CN(C(=O)CSc2nnc(-c3ccccc3F)o2)c2ccc(F)cc2)cc1` was 0%.
Then `C=COCCNC(=O)Nc1ccc(Cl)c(Cl)c1`, with 0%; and `COc1ccc(S(=O)(=O)N2CCOCC2)cc1C(=O)Nc1cc(C)on1`, with 0%; and `Cc1ccc(C(C)C)c(OCc2nnc(SCC(=O)Nc3ncc(C)s3)n2C)c1`, with 2%.
For the molecule `CCOc1ccc(Nc2nc(Cc3nnc(SCC(N)=O)o3)cs2)cc1`, the inhibition is 0%.
For `COC(=O)C1CCN(C(=O)NC(C)(C)C)CC1`, the inhibition is 6%.
On to `CC1CCCCN1S(=O)(=O)c1ccc(NC(=O)c2cccs2)cc1` (configuration not stated), for which the inhibition was 0%.
Regarding `CCC(=O)Nc1cc(C)c(NC(=O)C23CC4CC(CC(C4)C2)C3)cn1`, the inhibition was 5%.
Take `CO[C@H]1C[C@@H]2CC[C@@H](C)[C@@](O)(O2)C(=O)C(=O)N2CCCC[C@H]2C(=O)O[C@H]([C@H](C)C[C@@H]2CC[C@@H](O)[C@H](OC)C2)CC(=O)[C@H](C)C=C(C)[C@@H](O)[C@@H](OC)C(=O)[C@H](C)C[C@H](C)C=CC=CC=C1C`: the inhibition is 0%.
For `CCC(C)n1[nH]c(=O)c2c(C)cc(C)nc21` (configuration not stated), the inhibition was 0%.
Turning to `CCOC(=O)c1cc(-c2ccccc2)sc1N`, the inhibition was 3%.
Then `CCOc1ccc2nc(NC(=O)CSc3nnnn3C3CCCCC3)sc2c1`, with 1%; and `O=C(CS(=O)(=O)Cc1ccccc1)Nc1nc2ccccc2s1`, with 0%.
